Assay results taken from PubChem BioAssay AID1863 (Southern Research Specialized Biocontainment Screening …, 2009).
“And” between values parts separate entries of the source, which are not always exact repeats. Identical values can stand only once. Hit rate of the full screen: of about 300,000 compounds, about 480 (0.16%) were called active.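 How the source made its calls: active means inhibition over 29.93%, a cutoff 3 SD above the screen mean, later confirmed by dose response; inconclusive means inhibition over 29.93% but no dose response follow-up; inactive means inhibition at most 29.93% or unconfirmed.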 Not all results are given here. Results with a measured potency or affinity are listed apart.

assay: inhibitors of PhoP regulon expression, primary screen, Salmonella Typhimurium, GFP reporter (AID 1863);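 further: 0% = low Mg2+ inducing control and 100% = high Mg2+ repressing control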; settings: S. Typhimurium PhoP-regulated promoter GFP reporter, 4 h; at 50 µM; stronger effect = higher value

inhibition, inactive:
CCN(C(=O)COC(=O)c1ccc(C)c(S(=O)(=O)N2CCCCC2)c1)C1CCS(=O)(=O)C1 (configuration not stated) -0.22%
CC(Oc1ccccc1)C(=O)N=C1SC2CS(=O)(=O)CC2N1c1cccc(F)c1 (configuration not stated) -0.94%
COc1ccc(S(=O)(=O)N(C)c2ccc(C(=O)NCC3CCCO3)cc2)cc1 (configuration not stated) 15.5%
CN(C)NC1CC(=O)N(c2ccccc2)C1=O (configuration not stated) -0.29%
CCOP(=O)(OCC)C(C)(C)NC(=O)c1cc([N+](=O)[O-])cc([N+](=O)[O-])c1 -1.13%
O=C1Nc2ccccc2C1=O 6.44%
O=C1C(O)=C(O)C(=O)c2ccccc21 9.48%
COC(=O)C1=C(SC)N(c2ccccc2)C(c2ccccc2)CC1=O (configuration not stated) 11.8%
CCCCCCCCCCCCCCCC[n+]1ccc(C(N)=O)cc1 20.5%
NC(=O)C[n+]1ccc(/C=N/O)cc1 -4.29%
CCS(=O)(=O)N1CCCC(C(=O)NCCCOC)C1 (configuration not stated) -8.48%
CC1(N(O)/C=C2\C=CC=CC2=O)CCCCC1=O (configuration not stated) -4.1%
COC(=O)CCC(=O)Nc1ccccc1C(N)=O 15.3%
CN(C)S(=O)(=O)c1cccc(NC(=S)N/N=C/c2ccc(O)c(O)c2O)c1 -0.51%
COc1ccc(O)c(/C=N/NC(=S)Nc2cccc(S(=O)(=O)N(C)C)c2)c1 22.2%
Cc1ccc(Nc2nc(N)c([N+](=O)[O-])c(NCc3ccccc3)n2)cc1 -2.58%
Nc1ccc2c(c1)C(=O)c1ccccc1C2=O 8.76%
O=C1C(=O)c2ccc(-c3ccccc3)cc2-c2ccccc21 -10.4%
CC(=O)Nc1ccc(S(=O)(=O)N2C(C)CCCC2C)cc1 (configuration not stated) 11.1%
COc1ccc(/C=N/NC(=O)Cn2nnc3ccccc32)cc1OC -6.81%
COc1cc(/C=N/NC(=O)Cn2nnc3ccccc32)ccc1O -5.12%
COCCNC(=O)C1CCC(Cn2c(=S)[nH]c3ccccc3c2=O)CC1 (configuration not stated) 4.17%
Cc1ccc2oc(=O)c(/C=C(\O)C(C)(C)C)nc2c1 -0.34%
CC(C)(C)/C(O)=C/c1nc2ccccc2oc1=O -5.43%
CC(=O)Nc1ccc(CN(C)CC2CCCN(CCc3cccc(C(F)(F)F)c3)C2)cc1 (configuration not stated) 8.69%
COc1ccccc1N=CC=C1OC(C)(C)C(C)(C)O1 -3.09%
CCC[C@H](CN[C@@H](CNC)[C@H](C)CC)NCCc1cc(C(F)(F)F)cc(C(F)(F)F)c1 19.5%
CC(Cc1cccc(C(F)(F)F)c1)NCCOC(=O)c1ccccc1 (configuration not stated) -9.48% and -7.52%
CNC[C@@H](C)NC[C@@H](Cc1ccccc1)NCCc1ccccc1 9.81%
CCC[C@@H](CNC)NC[C@H](Cc1ccccc1)NCCCCc1ccccc1 3.18%
Cc1ccccc1-c1noc(CCC(=O)NCC2CCCO2)n1 (configuration not stated) 6.26%
O=C1OCCC/C1=C\c1ccc2c(c1)OCO2 1.4%
O=C(Cc1nc2ccccc2[nH]1)c1cccc([N+](=O)[O-])c1 -11.1%
CCC(=O)N1C(=O)C2(Nc3ccccc3N2)c2ccccc21 -1.88%
CC(C)(C)c1ccc(NC(=O)COC(=O)c2ccc(NS(=O)(=O)c3ccc(F)c(F)c3)cc2)cc1 1.23%
CCCOc1ccc(Cc2nc(N)nc(N)n2)cc1 20.1%
CCCCOc1ccc(CN(C)c2ncnc(N)n2)cc1 -10.1%
COc1ccc(Cc2c(N)nc(N)nc2N)cc1 2.89%
Cc1cc(=O)[nH]c(Cc2ccc(OC(C)C)cc2)n1 10.3%
CC(C)Oc1ccc(Cc2cnc(=S)[nH]c2N)cc1 5.16%
COc1cc(C)c(Cc2cnc(N)nc2N)cc1OC -1.03%
O=C(Nc1ccc(N2CCOCC2)c(Cl)c1)c1ccc(F)cc1 -2.15%
S=C(NCC1CCCO1)c1ccc(Br)cc1 (configuration not stated) 2.88%
CCOC(=O)C1(C)/C(=N/Nc2ccccc2)C(=O)C(=O)N1c1ccccc1 (configuration not stated) -7.22%
CCCn1cnnc1CNC(=O)C1CCC(=O)N(CCCc2ccccc2)C1 (configuration not stated) 2.57%
CCOC(=O)c1cc(S(=O)(=O)NCC2CCN(Cc3cccc(C)c3)CC2)cn1C 1.53%
O=C(Nc1ccnn1C1CCN(C(=O)c2c(F)cccc2F)CC1)C1CC1 -1.51%
Cc1ncc(CN2CCCC(CCC(=O)NCc3ccc(F)c(F)c3)C2)s1 (configuration not stated) -2.44%
Cn1cnc([N+](=O)[O-])c1Oc1ccc2ccccc2c1 16.2%
Cn1cnc([N+](=O)[O-])c1Oc1ccccc1 21.7%
CCCCCCC(C)n1[nH]c(=O)cc1N (configuration not stated) 0.2%
Cc1ccc(-c2noc(CN3C(C)CCCC3C)n2)cc1 (configuration not stated) 3.05%
Cc1ccc(C(=O)NC2CCCCC2)cc1S(=O)(=O)N1CCCC1 4.45%
Cc1ccc(NC(=S)NC(CO)C(O)c2ccc([N+](=O)[O-])cc2)cc1 (configuration not stated) 8.17%
CS(=O)(=O)c1ccc(C(=O)NC(Cc2ccccc2)c2ccccc2)cc1 (configuration not stated) 4.54%
CS(=O)(=O)c1ccc(C(=O)NCc2ccccc2F)cc1 -3.92%
O=C(O)c1cc(S(=O)(=O)NC(CO)C(O)c2ccc([N+](=O)[O-])cc2)ccc1Br (configuration not stated) 8.08%
Cc1cccc(CN2CCN(Cc3cccc(-n4cccn4)c3)CC2CCO)n1 (configuration not stated) -2.39%
O=C1CCN(Cc2ccc(Cl)cc2)N1 -4.83%
CC(=O)c1cccc(S(=O)(=O)Nc2ccc(N3CCOCC3)cc2)c1 -4.4%
NC1=NC[C@H](c2ccccc2)N1CC1CCCCC1 -3.43%
NC1=NC[C@@H](Cc2ccc(O)cc2)N1CCC12CC3CC(CC(C3)C1)C2 -0.89%
NC1=NC[C@H](Cc2ccc(O)cc2)N1CC1CCCCC1 3.06%
CCCCN1C(N)=NC[C@@H]1Cc1ccc(O)cc1 0.58%
CCCCN1C(N)=NC[C@@H]1c1ccccc1 -3.32%
CCCCN1C(N)=NC[C@H]1Cc1ccc(O)cc1 5.24%
NCCCC[C@H]1CN=C(N)N1CCCCC1CCCCC1 11.9%
NC1=NC[C@@H](Cc2ccc(O)cc2)N1CC1CCCCC1 -0.19%
Cc1ccccc1OCC(=O)Nc1ccc(N2CCN(C)CC2)c(Cl)c1 5.97%
COC(=O)c1ccc(OCC(=O)c2ccc(C)c(C)c2)cc1 -11.3%
CCOC(=O)c1c(-c2ccccc2)nc2cc(C)ccn12 -0.32%
Nc1nonc1NN=C1CCCCC1 2.62%
COc1ccc(N(CC(=O)NC2CCCC2)C(=O)c2ccc(C)s2)cc1OC -1.51%
Cc1ccc(S(=O)(=O)N/N=C/c2cccs2)cc1 1.58%
COc1ccc(OC)c(S(=O)(=O)CC(O)CS(=O)(=O)c2ccccc2)c1 (configuration not stated) -7.1%
O=C(CC1C(=O)NCCN1CCCc1ccccc1)NCCc1ccccc1F (configuration not stated) 5.1%
NC1=NC[C@H](Cc2ccccc2)N1CC1CCCCC1 -1.5%
CN(C)C1=NC[C@H](Cc2ccccc2)N1CCCC1CCCC1 -2.38%
Cc1nn(-c2ccccc2)c(N2CCCC2)c1/C=N/NC(=O)c1ccccc1O -4.47%
O=C(Oc1ccc(/C=N/NC(=O)c2ccccc2O)cc1)c1ccccc1 -2.42%
Cc1ccc(CCNC(=O)C2CCCN(S(=O)(=O)c3c(C)nn(C)c3C)C2)cc1 (configuration not stated) -2.59%
Cc1[nH]c2ccccc2c1C(=O)CSC(=S)N1CCCCC1 -9.67%
O=C(Cc1nnc(NC(=O)Nc2ccccc2)s1)Nc1ccccc1 0.5%
Cc1cccc(NC(=S)N2CCC(N(C)CC3CCCO3)CC2)c1 (configuration not stated) 2.69%
Cc1cc[n+](CC[n+]2ccc(C)cc2)cc1 6.23%
CCC(C)(C)c1ccc(OCC(=O)N(C)C)c(C(C)(C)CC)c1 -2.72%
CCC(C)(C)c1ccc(OCCCC[n+]2cccc(C)c2)c(C(C)(C)CC)c1 25.6%
Cc1cc(C(C)(C)C)ccc1OCCCCN1CCCC1 -7.85%
Cc1nc2c(ncn2-c2ccccc2)c(=O)n1NC(=O)CN1CCN(C)CC1 4.84%
COc1ccc(CNc2ncccc2[N+](=O)[O-])cc1 2.57%
COC(C(=O)Nc1ccc(Br)cc1F)c1ccccc1 (configuration not stated) 4.52%
COc1ccc2[nH]cc(/C=N/NS(=O)(=O)c3ccc(C)cc3)c2c1 -5.48%
NC(=S)N/N=C/c1c[nH]c2ccc(OCc3ccccc3)cc12 1.88%
N=c1n(Cc2ccc(Cl)cc2)c2ccccc2n1CC(O)COc1ccccc1 (configuration not stated) 3.85%
COc1ccccc1OCC(O)Cn1c(=N)n(Cc2ccccc2)c2ccccc21 (configuration not stated) -0.92%
O=C(NC1CCCCC1)C1COc2ccccc2O1 (configuration not stated) 1.35%
O=C(N/N=C/c1ccc([N+](=O)[O-])o1)c1ccncc1 3.52%
O=C(N/N=C/C=C/c1ccccc1[N+](=O)[O-])c1cccs1 -10.8%
Cc1scc(C(=O)N/N=C/c2ccco2)c1C 0.79%
O=C(N/N=C/C=C/c1ccc([N+](=O)[O-])cc1)c1cccs1 -4.65%
CCCC(=O)Nc1ccc(C(=O)N/N=C/c2ccc([N+](=O)[O-])o2)cc1 -16.6%
Cc1cc(C(=O)N/N=C/c2ccc([N+](=O)[O-])o2)c(C)o1 -2.92%
